Measured values taken from publication PMC5540273 (PLoS ONE, 2017).

How the values were obtained:
Details in all cases: concentration: 1 μM, replicates: in singlicate; n = 1
[1] = system: TNNI3K
[2] = system: T1, TRKA
T1 construct: gene NTRK1

[3] = system: TRKB
[4] = system: T2, TRKC
T2 construct: gene NTRK3

[5] = system: TRPM6
[6] = system: TSSK1B
[7] = system: TSSK3
[8] = system: TTK
[9] = system: TXK
[10] = system: TYK2(JH1domain-catalytic)
[11] = system: TYK2(JH2domain-pseudokinase)
[12] = system: TYRO3
[13] = system: ULK1
[14] = system: ULK2
[15] = system: ULK3
[16] = system: T3, VEGFR2
T3 construct: gene KDR

[17] = system: T4, VPS34
T4 construct: gene PIK3C3

[18] = system: VRK2
[19] = system: WEE1
[20] = system: WEE2
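Further: KINOMEscan kinase panel screen.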

SMILES	%Inh [1] [%]	%Inh [2] [%]	%Inh [3] [%]	%Inh [4] [%]	%Inh [5] [%]	%Inh [6] [%]	%Inh [7] [%]	%Inh [8] [%]	%Inh [9] [%]	%Inh [10] [%]	%Inh [11] [%]	%Inh [12] [%]	%Inh [13] [%]	%Inh [14] [%]	%Inh [15] [%]	%Inh [16] [%]	%Inh [17] [%]	%Inh [18] [%]	%Inh [19] [%]	%Inh [20] [%]
Cn1cc(-c2ccc3c(c2)CCN3C(=O)Cc2cc(F)cc(C(F)(F)F)c2)c2c(N)ncnc21 [GSK2635225]	47	49	49	69	36	0	15	26	0	0	1	0	0	0	0	22	3	0	0	0
Cc1nn2c(=O)cc(N3CCO[C@H](C)C3)nc2n1Cc1cccc(Cl)c1Cl [GSK2373693]	60	0	7	0	0	21	5	0	0	17	18	15	78	0	14	0	96.5	0	0	0
O=C(Nc1n[nH]c2nc(-c3ccccc3O)ccc12)C1CC1 [SB-711880]	0	49	17	16	0	0	0	18	0	0	6	0	0	0	16	0	0	0	0	79
Cl.Cl.NC(CNC(=O)c1cc(Br)c(-c2ccnc3[nH]ccc23)s1)c1ccccc1 (centres unmarked) [GSK1322949]	0	100	91.6	85	0	7	34	38	0	71	38	0	49	0	8	30	59	67	18	0
